This passage reports outcome and AC50 results from PubChem BioAssay (EPA / NIEHS).

Activity calls are given as the source filed them. The calls were made as follows: active = hit-call score of the fitted dose curve at least 0.9, where 1 is the maximum; inactive = score below 0.9.

Read-out in the experiment: Ezrin (EZR), EZR (gene 7430)
The experiment is described as follows: LTEA_HepaRG_EZR: Life Technologies and Expression Analysis (LTEA) Assay for Ezrin (EZR) using HepaRG (AID 2283491). The settings on record: mRNA level, 48 h; actives raise or lower the signal. On the procedure: It is a marker of Cellular remodeling.Data from the assay component LTEA_HepaRG_EZR was analyzed into 1 endpoint. This assay endpoint, LTEA_HepaRG_EZR, was analyzed with bidirectional fitting relative to DMSO as the negative control and baseline of activity. Using a type of inducible reporter, measures of mRNA induction for gain or loss-of-signal activity can be used to understand regulation of transcription factor activity. To generalize the intended target to other relatable targets, this assay endpoint is annotated to the membrane protein intended target family, where the subfamily is Cellular remodeling.
A total of 1060 chemcials from the ToxCast library were tested in eight-point concentration-response experiments. Cell culture and cytotoxicity assays were conducted at Thermo Fisher Scientific's Custom Services facility (Madison, WI). A single lot of human HepaRG cells (Thermo Fisher Scientific, Frederick, MD) was used for the cell culture experiments. 96-well format collagen type I coated plates of human HepaRG cells were prepared using established methods. Briefly, cryopreserved HepaRG cells were thawed, plated at a density of approximately 100,000 cells/well in HepaRG Thaw, Plate, and General Purpose media (HPRG770, Thermo Fisher Scientific), and incubated for 48 hours. 0.5% DMSO was selected as vehicle control to balance the requisite need of DMSO in HepaRG cultures to maintain differentiation (for example, baseline metabolism, proportions of hepatocytes vs. cholangiocytes), while enabling further hepatic receptor pathway activation (for example, PXR and CAR) in response to chemical exposure. 48 hours after plating, the culture medium was replaced with HepaRG Serum-Free Incudtion Media. Cells were exposed to each test chemical in duplicate and maintained in CO2 incubators for another 48 hours. Chemical plates were thawed to room temperature and 200x concentrations of treatment groups were prepared. 8-point conentration-reponse curves were made with the highest exposure at 100 uM, followed by half-log dilutions, all in 0.5% DMSO. Each test plate contained variouse controls, induction positive controls (1mM phenobarbital), cytotoxicity positive controls ([…] aflatoxin B1), vehicle controls (0.5% DMSO), and total lysis controls (0.5% DMSO). Cell morphology images were taken using an Essen IncuCyte FLR automated microscope, with six 96-well plates imaged in about 24 minutes. Images were captured and exported and JPEG files. Spent culture media was transfered to black-well plates for the LDH assay, and remaining media was sorted at -80 C for later use. Cells were treated with RLT buffer and frozen until shipped for gene expression analysis. Total RNA was isolated from the cell suspension in 75 uL of Buffer RLT (Qiagen, Germantown, MD 20874) by Quintiles/Expression Analysis (Durham, NC) using a custom isolation procedure. Total RNA from each plate well was transferred to a preamplification plate. Fluidigm's 96.96 Dynamic ArrayTM (Fluidigm, Amsterdam, the Netherlands) technology was used for gene expression analyses by quantitative reverse transcription polymerase chain reaction (qRT-PCR, performed by Quintiles/Expression Analysis, Durham, NC)89. Standard TaqManTM Assays (Applied Biosystems/ThermoFisher Scientific, Foster City, CA) were used to assess the expression of 93 genes selected based on their selectivity and sensitivity to important hepatic receptors known to be modulated by environmental chemicals; importance in human hepatocyte functionality; and hepatotoxicity. Three "housekeeping" endogenous control genes were also included and used for normalization: actin beta (ACTB), Glyceraldehyde 3 phosphate dehydrogenase (GAPDH) and RNA Polymerase II Subunit A (POLR2A). qRT-PCR was conducted according to the manufacturer's protocol.
In the case of `CON=C(C(=O)OC)c1ccccc1CON=C(C)c1cccc(C(F)(F)F)c1`, the molecule was called inactive. `CCOP(=S)(OCC)Oc1cc(C)nc(C(C)C)n1`: the outcome was inactive.

In the case of `COP(=O)(OC)SCn1c(=O)oc2cc(Cl)cnc21`, the result was inactive. As for `CCOP(=O)(SC(C)CC)N1CCSC1=O` (stereo not given), the molecule was called inactive.

Turning to `CCCOc1nn(C(=O)NS(=O)(=O)c2ccccc2C(=O)OC)c(=O)n1C`, the call was inactive. On to `CC(C)=CC1C(C(=O)OCN2C(=O)C3=C(CCCC3)C2=O)C1(C)C` (stereo not given), for which the molecule was called inactive. As for `N#CSCSC#N`, the molecule was called inactive. As to `Nc1c(Cl)cc([N+](=O)[O-])cc1Cl`, the AC50 – broadly, the midpoint of the concentration-response curve, whichever way the signal moves – is 50 µM (active).

In the case of `COc1cc(OC)nc(Sc2cccc(Cl)c2C(=O)O)n1`, the outcome was inactive. Consider `CC(=NC#N)N(C)Cc1ccc(Cl)nc1`, for which the call was inactive. On the same count and under the same terms, as for `CCCSP(=O)(OCC)SCCC`, the entry is “inactive”. Regarding `CCOP(=S)(OCC)SCCSCC`, the call was inactive.

With `O=[N+]([O-])c1cc(C(F)(F)F)c(Cl)c([N+](=O)[O-])c1Nc1ncc(C(F)(F)F)cc1Cl`, the call was inactive. Take `Cc1ccn2nc(S(=O)(=O)Nc3c(F)cccc3F)nc2n1`: the outcome was inactive. For `Nc1nc(N)nc(NC2CC2)n1`, the molecule was called inactive.

Consider `CCC(=NOC/C=C/Cl)C1=C(O)CC(C2CCOCC2)CC1=O` (stereo not given), for which the result was inactive. Turning to `CCC(=O)Nc1ccc(Cl)c(Cl)c1`, the call was inactive. On the same count and under the same terms, to `CN1COCN(Cc2cnc(Cl)s2)C1=N[N+](=O)[O-]` belongs “inactive”; to `CC(C)N(C(=O)SCC(Cl)=C(Cl)Cl)C(C)C`, “inactive”; to `CCc1cnc(C2=NC(C)(C(C)C)C(=O)N2)c(C(=O)O)c1` (stereo not given), “inactive”. Consider `CN(C)C(=O)Nc1cccc(C(F)(F)F)c1`, for which the outcome was inactive. Regarding `CCOP(=S)(OCC)OC(Cl)C(Cl)(Cl)Cl` (stereo not given), the call was inactive.

`CCOP(=S)(Oc1cnc(C(C)(C)C)nc1)OC(C)C` (stereo not given): the outcome was inactive.

On to `CC(COc1ccc(Oc2ccccc2)cc1)Oc1ccccn1` (stereo not given), for which the outcome was inactive. `C[Si](Cn1cncn1)(c1ccc(F)cc1)c1ccc(F)cc1`: the molecule was called inactive. Turning to `CSc1nnc(C(C)(C)C)c(=O)n1N`, the outcome was inactive. Regarding `CCC(CC)Nc1c([N+](=O)[O-])cc(C)c(C)c1[N+](=O)[O-]`, the molecule was classed as inactive. As to `CCNc1nc(Cl)nc(NC(C)(C)C#N)n1`, the call was inactive.

Turning to `CCc1cccc(CC)c1N(COC)C(=O)CCl`, the call was inactive. Same read-out and setting: to `CCOP(=S)(OCC)Oc1ccc([N+](=O)[O-])cc1` belongs “inactive”; to `CC1(C(=O)Nc2ccc(O)c(Cl)c2Cl)CCCCC1`, “inactive”; to `CCOC(=O)CC(SP(=O)(OC)OC)C(=O)OCC` (stereo not given), “inactive”. As for `C#CCC1=C(C)C(OC(=O)C2C(C=C(C)C)C2(C)C)CC1=O` (stereo not given), the call was inactive. Still for that read-out and setting: to `CNC(=O)ON=C(C)SC` belongs “inactive”. Consider `CSC1=N[C@@](C)(c2ccccc2)C(=O)N1Nc1ccccc1`, for which the AC50 is 13.1 µM (active).

For `O=C(O)c1cc(Oc2ccc(C(F)(F)F)cc2Cl)ccc1[N+](=O)[O-]`, the result was inactive. For `COc1ccc(C(=CC(=O)N2CCOCC2)c2ccc(Cl)cc2)cc1OC`, the molecule was called inactive. Take `CC(Oc1cccc(Cl)c1)C(=O)O` (stereo not given): the outcome was inactive. Turning to `CC1=NNC(=O)N(/N=C/c2cccnc2)C1`, the result was inactive. Take `O=c1ccc(=O)[nH][nH]1`: the result was inactive.
